PHOSPHO1 block – PHOSPHO1 (human) inhibition. Q8TCT1. recombinant PHOSPHO1, absorbance phosphatase assay. inhibition, % at 13.3 µM. 1.1% of 290,000 active; in the data active = inhibition above about 60%
Target sequence (Q8TCT1 whole entry, looked up): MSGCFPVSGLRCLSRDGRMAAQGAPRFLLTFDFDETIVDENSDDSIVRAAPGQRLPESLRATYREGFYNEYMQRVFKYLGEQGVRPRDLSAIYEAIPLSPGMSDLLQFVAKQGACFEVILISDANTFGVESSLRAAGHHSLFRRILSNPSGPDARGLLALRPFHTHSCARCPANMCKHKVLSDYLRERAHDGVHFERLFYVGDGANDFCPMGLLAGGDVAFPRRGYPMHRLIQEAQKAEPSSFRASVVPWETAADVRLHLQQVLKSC
Rpn11 inh – inhibitors of human proteasome Rpn11; O00487; human 26S proteasome, Ub4-pepOG fluorescence polarization; 20S core pre-blocked with epoxomicin; inhibition, % at 20 µM; 0.59% of 360,000 active; AID 588493;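 active = inhibition at 20 µM, scaled to each plate's controls, above about 33%, limit read from the data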
Target sequence (O00487 whole entry, looked up): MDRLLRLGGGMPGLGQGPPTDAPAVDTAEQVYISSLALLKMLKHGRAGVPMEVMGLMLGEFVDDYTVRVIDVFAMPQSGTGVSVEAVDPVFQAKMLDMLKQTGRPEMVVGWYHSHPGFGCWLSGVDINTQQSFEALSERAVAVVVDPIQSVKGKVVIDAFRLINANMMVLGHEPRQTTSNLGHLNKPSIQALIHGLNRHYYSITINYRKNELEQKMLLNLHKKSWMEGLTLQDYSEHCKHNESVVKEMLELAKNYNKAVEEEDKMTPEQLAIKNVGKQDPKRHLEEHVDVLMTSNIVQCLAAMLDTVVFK
CTSL1 counter – cathepsin L1 inhibition, PFM18AAP counter-screen; recombinant F. hepatica cathepsin L1, Z-Leu-Arg-MCA fluorescence; inhibition, % at 5.96 µM; 0.49% of 300,000 active; AID 1906;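 active = inhibition above the mean of all tested compounds plus 3 SD, set per screening campaign, cut at about 17% in these data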
TPT1 inhibitor – C. albicans TPT1 enzyme inhibition. 0.81% of 300,000 active. recombinant caTPT1, FP RNA substrate dephosphorylation. inhibition, % at 5 µM;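 active = inhibition above the mean of all tested compounds plus 3 SD, set per screening campaign, cut at about 24% in these data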
HNF4A DNA FP – change in binding of human HNF4 alpha to DNA | P41235 | activity change, % at 10 µM | 0.3% of 360,000 active | HNF4a-FITC DNA binding, fluorescence polarization, 1 h; in the data active = activity change above about 30%, passing the limit was not always enough
CendR NRP1 mod – modulators of CendR peptide binding to human neuropilin-1; O14786; FAM-RPARPAR peptide binding to NRP-1, fluorescence polarization; inhibition, % at 25 µM; 0.85% of 360,000 active;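 active = inhibition or corrected inhibition above about 18%, plus a signal ratio from 0.5 to 1.5, limit read from the data, passing the limit was not always enough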
caTPT1 confirm – confirmation of Candida albicans TPT1 inhibitors | shares compounds with TPT1 inhibitor | AID 2149 | recombinant caTPT1, fluorescence polarization, RNase T1 coupled | 74% of 2,400 active | inhibition, % at 5 µM;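 active = inhibition above the primary screen limit, the mean inhibition of all tested compounds plus 3 SD, cut at about 25% in these data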
RNase T1 counter – blocks Aspergillus oryzae RNase T1, a TPT1 counter-screen. inhibition, % at 5 µM. AID 2153. shares compounds with TPT1 inhibitor. 83% of 2,400 active. RNase T1 cleavage, fluorescence polarization, 1536-well;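 active = inhibition above the solvent-only control well mean plus 3 SD, limit set per screening run, cut at about 23% in these data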;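 note: inhibitors block cleavage so intact labeled substrate keeps polarization high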
Target sequence (P00651 whole entry, looked up): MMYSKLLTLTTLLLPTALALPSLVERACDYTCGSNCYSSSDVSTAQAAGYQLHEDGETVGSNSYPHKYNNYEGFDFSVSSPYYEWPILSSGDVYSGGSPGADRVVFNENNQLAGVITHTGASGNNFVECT
Of the large screens only hits and unclear results are named; the others gave an inactive call (follow-up assays come after a bar, where shown). A selection: hits, their analogues and other compounds. The true share with any hit is near 3.3%.

CC(OC(=O)/C(C#N)=C/c1ccc(N(C)C)cc1)C(=O)N(C)Cc1ccccc1 (centres undefined)	TPT1 inhibitor 107.1 (not shown: Rpn11 inh) | caTPT1 confirm 114.8 | RNase T1 counter 114.1
O=C1NC(=S)S/C1=C\c1ccc(SCc2ccccc2)o1	Rpn11 inh 84.4, TPT1 inhibitor 47.2, HNF4A DNA FP 35.4 | caTPT1 confirm 46.5 | RNase T1 counter 64.8
Oc1sc(C=Nc2ccccc2)c2ccccc12	PHOSPHO1 block 65, TPT1 inhibitor 119 (not shown: Rpn11 inh) | caTPT1 confirm 105 | RNase T1 counter 104
O=C(/C=C/c1ccccc1)c1cc(Br)ccc(=O)c1O	none
O=C(CCN1C(=O)/C(=C/c2cccs2)SC1=S)Nc1ccc(C(=O)O)cc1	TPT1 inhibitor 31 | caTPT1 confirm 29 | RNase T1 counter 39
COc1ccccc1NS(=O)(=O)c1cc([N+](=O)[O-])ccc1N/N=C/c1c(C)[nH]c2ccccc12	TPT1 inhibitor 101, HNF4A DNA FP 57 (not shown: Rpn11 inh) | caTPT1 confirm 104 | RNase T1 counter 107
CC(=O)C1=C(C)NC(SCC(=O)c2ccc(-c3ccccc3)cc2)=C(C#N)C1c1cccnc1 (centres undefined)	TPT1 inhibitor 29.8 (no result: Rpn11 inh, HNF4A DNA FP, CendR NRP1 mod) | caTPT1 confirm 39.1 | RNase T1 counter 49.6
O=C(Nc1ccc(F)cc1F)C1CCN(S(=O)(=O)c2cccnc2)CC1	none
CCCC(=O)Nc1sc(Cc2ccccc2)c(C)c1C(N)=O	none
CC(C)CC(C(=O)O)C(C)CC(=O)Nc1ccn(-c2ccccc2)n1 (centres undefined)	none
O=C(Nc1cccc2c1C(=O)NC2=O)c1cccnc1Cl	none
O=C(CN1C(=O)S/C(=C/c2ccc(N3CCOCC3)cc2)C1=O)N1CCOCC1	TPT1 inhibitor 40.3 (not shown: Rpn11 inh) | caTPT1 confirm 61.2 | RNase T1 counter 72.7
COc1cccc(NC(=O)CCc2nnc3ccc(N4CCN(c5cccc(OC)c5)CC4)nn23)c1	none
Cc1ccc2cc(C#N)c(NCc3ccco3)nc2c1	none
Cn1c(CSc2nc3ccccc3s2)nnc1SCC(=O)NCc1ccccn1	none
COC(=O)CSCc1nc2ccccc2[nH]c1=O	TPT1 inhibitor 64.4 | caTPT1 confirm 61.0 | RNase T1 counter 72.0
COc1cccc(C2c3c(oc4cc(C)c(C)cc4c3=O)C(=O)N2CCCN(C)C)c1 (centres undefined)	none
O=C1c2cccc3c(N4CCCCC4)ccc(c23)C(=O)N1c1ccccc1O	TPT1 inhibitor 71.6 (not shown: Rpn11 inh) | caTPT1 confirm 38.9 | RNase T1 counter 50.4
COc1ccc(CCn2c(C(C)C)nc3oc4ccccc4c(=O)c3c2=O)cc1	none
O=[N+]([O-])c1ccc(N2CCN(Cc3ccccc3)CC2)s1	TPT1 inhibitor 31 | caTPT1 confirm 38 | RNase T1 counter 50
CCCN(CCC)c1ccc(/C=C/c2ccc3cc(OCC)ccc3n2)cc1	TPT1 inhibitor 57.3 (not shown: Rpn11 inh) | caTPT1 confirm 92.6 | RNase T1 counter 97.4
CN(C)CCNC(=O)c1ccc(CS(=O)(=O)c2c(Cl)cccc2Cl)o1	none
c1ccc(Oc2nc(N3CCOCC3)nc(N3CCOCC3)n2)cc1	none
CCCCNc1cc(C(=O)O)cc(S(N)(=O)=O)c1Oc1ccccc1	none
CN1Cc2sc(NC(=S)NC(=O)c3ccccc3)c(C#N)c2CC1(C)C	TPT1 inhibitor 97.4 (no result: Rpn11 inh, HNF4A DNA FP, CendR NRP1 mod) | caTPT1 confirm 85.0 | RNase T1 counter 90.2
O=C(NCc1ccc(F)cc1)c1cc(C2CCCN(C(=O)CCCc3ccccc3)C2)on1 (centres undefined)	none (no result: PHOSPHO1 block, CTSL1 counter, TPT1 inhibitor)
CC(C)(C)c1cc[n+](-c2[nH]c(=O)sc2/C=N/N=C(\[O-])c2cccnc2)cc1	none
Nc1ccc2c(c1)Cc1cc([N+](=O)[O-])ccc1-2	TPT1 inhibitor 53.3, HNF4A DNA FP 37.2 | caTPT1 confirm 55.9 | RNase T1 counter 64.5
O=c1[nH]c2cccc(Cl)c2c2ccccc12	none (no result: PHOSPHO1 block, CTSL1 counter, TPT1 inhibitor)
O=C(CCN1C(=O)/C(=C/c2cccs2)SC1=S)Nc1ccccn1	TPT1 inhibitor 33, HNF4A DNA FP 33 (not shown: Rpn11 inh) | caTPT1 confirm 31 | RNase T1 counter 42
Cc1ccccc1Nc1nc(N)nc(COC(=O)/C=C/c2ccco2)n1	none
CC(=O)c1cc2cccc(OC3(C)CCN(Cc4ccc5ccccc5c4)C3)c2o1 (centres undefined)	none (no result: PHOSPHO1 block, CTSL1 counter, TPT1 inhibitor)
Cc1ccc(NC(=O)CSc2nc(=O)n(CCCN3CCOCC3)c3c2CCCC3)c(C)c1	TPT1 inhibitor 66.0 (no result: PHOSPHO1 block) | caTPT1 confirm inactive | RNase T1 counter inactive
Cc1ccsc1/C=C1/SC(=O)N(CC(=O)N2CCOCC2)C1=O	TPT1 inhibitor 69.8 | caTPT1 confirm inactive | RNase T1 counter inactive
CCOc1ccc(N2C(=O)CC(/C=C3/N(C)c4ccccc4C3(C)C)C2=O)cc1 (centres undefined)	TPT1 inhibitor 24.8 | caTPT1 confirm inactive | RNase T1 counter 26.1
C/C(=N\Nc1ccc([N+](=O)[O-])cc1)c1ccc2c(c1)OCO2	TPT1 inhibitor 57 | caTPT1 confirm 53 | RNase T1 counter 65
Cn1cc(/C=C2\SC(=S)N(NC(=O)c3ccccc3)C2=O)c2ccccc21	TPT1 inhibitor 137.2 | caTPT1 confirm 54.7 | RNase T1 counter 61.5
O=C1c2cccc3c(N4CCCCC4)ccc(c23)C(=O)N1c1ccc(O)cc1	TPT1 inhibitor 72.5 (not shown: Rpn11 inh) | caTPT1 confirm 60.7 | RNase T1 counter 61.4
CN1CCc2c(sc(N)c2C(=O)c2ccc(Cl)cc2)C1	TPT1 inhibitor 31.7, HNF4A DNA FP 40.4 (not shown: Rpn11 inh) | caTPT1 confirm 36.6 | RNase T1 counter 48.4
C=CCn1ccc(=NC=C(C#N)C#N)c2ccccc21	TPT1 inhibitor 31 | caTPT1 confirm 45 | RNase T1 counter 57
NC(CCc1ccccc1)c1csc(Nc2nncc3ccccc23)n1 (centres undefined)	none (no result: PHOSPHO1 block, CTSL1 counter, TPT1 inhibitor)
O=C(COc1ccc2ccccc2c1)Nc1nccs1	TPT1 inhibitor 28.2 | caTPT1 confirm inactive | RNase T1 counter inactive
Cc1cccc2c3c([nH]c12)CCN(C)C3	none
O=C(CCCCCCCC(=O)N1CCCCCC1)N1CCCCCC1	none (no result: PHOSPHO1 block, CTSL1 counter, TPT1 inhibitor)
O=C1c2cccnc2C(=O)N1CO	none
CCC1C/C(=C\c2cc(OC)c(OC)cc2OC)C(=O)/C(=C/c2cc(OC)c(OC)cc2OC)C1 (centres undefined)	Rpn11 inh 101.8, TPT1 inhibitor 64.0, HNF4A DNA FP 71.0 | caTPT1 confirm 88.4 | RNase T1 counter 97.4
CN(CCc1ccccn1)C1CCCN(S(=O)(=O)c2ccccc2)C1 (centres undefined)	none
CC1(C)Cc2c(sc3c2c(=N)n(Cc2ccco2)c(=O)n3CC(=O)Nc2ccccc2)CO1	none
O=C(NN1C(=O)/C(=C/c2ccc(O)cc2)SC1=S)c1cccc(O)c1	CTSL1 counter 19.8, TPT1 inhibitor 71.0, HNF4A DNA FP 106.9 (not shown: Rpn11 inh) | caTPT1 confirm 67.0 | RNase T1 counter 72.0
